The values that follow come from PubChem BioAssay (Tox21).

Inconclusive results are not listed. Active and inactive are the calls of the source. The call rests on the fitted dose curve; in most records, active means well fitted activation curve with a large enough effect; inconclusive means small, poorly fitted or top-dose-only effect; inactive means flat fitted curve, though single readings scatter.
On the % scale 0 is the no-effect control and ±100 the full control effect; potency means the concentration at half of the fitted maximal effect.

The test is described as follows: qHTS assay to identify small molecule phospholipidosis (PLD) inducers (AID 1259344). As to conditions: HepG2 phospholipidosis, LipidTOX Red imaging, 24 h; series mostly up to 38.3 µM; PLD induction: at the top concentration. From the text: National Center for Advancing Translational Sciences [NCATS]
Drug-induced Phospholipidosis (PLD) caused by cationic amphiphilic drugs is characterized by the appearance of unicentric or multicentric-lamellar bodies when viewed under electron microscope. Electron microscopy is the gold standard method for PLD detection, however, this method is time-consuming and labor intensive, making it unsuitable for evaluating a large set of compounds. A cell-based phospholipidosis assay has been developed using the LipidTox reagent in HepG2 cells and miniaturized into a 1536-well plate format. Drug induced phospholipid accumulation is stained with the LipidTox dyes in red color which then is determined using an automated high content screening system.
HepG2 cells are dispensed at 900 cells/3 uL/well into Collagen I-coated 1536-well black-wall/clear-bottom assay plates (Greiner Bio-One, Monroe, NC) using the Multidrop Combi 8 channel dispenser (Thermo Fisher, Waltham, MA, USA). The assay plates are incubated at 37 C for 4 hours to allow the cell attachment. 3 uL of 1:500 LipidTOX Red dye is added using the dispenser, and then 23 nL compounds are added via a Wako Pintool station (Wako Automation, San Diego, CA). Amiodarone, a known PLD inducer, was used as a positive control and DMSO was used as a negative control. The assay plates were then incubated at 37 C for 24 hours.
For fixations, 4 uL of 8% paraformaldehyde fixative solution containing 10 ug/mL Hoechst 33342 in Dulbecco's phosphate-buffered saline (DPBS) is added using a Kalypsys washer/dispenser (Kalypsys, San Diego, CA, USA). After incubation at room temperature for 30 min, the assay plates are washed once with DPBS using a Kalypsys washer/dispenser. The assay plates are then sealed and stored at 4 C before imaging. The fluorescence intensities (595 nm excitation, 615 nm emission for LipidTOX; 352 nm excitation, 461 nm emission for Hoechst 33342) are measured using an ImageXpress Micro Widefield High Content Screening System (Molecular Devices, Sunnyvale, CA, USA) with a 20x Plan Fluor objective. Images are acquired for one site in each well and analyzed with the MetaXpress software (Molecular Devices) using the Transfluor module. Several algorithmic outputs, such as pit count per well, pit count per cell, pit integrated intensity per well, and pit integrated intensity per cell, are used for quantitative image analysis for PLD.
On the technique in general: qHTS replaces the single test concentration by a dilution series.
As to `CCN(CC)C(=O)/C(C#N)=C/c1cc(O)c(O)c([N+](=O)[O-])c1`, the “PLD induction” value is 2.05% (inactive).
For `CC(C)(C)NCC(O)COc1cccc2c1C[C@H](O)[C@H](O)C2` (stereo not given in full), the “PLD induction” value is -0.304% [at 15.5 µM] (inactive).
Still for that read-out and setting: as for `CSCC[C@H](NC(=O)[C@H](Cc1c[nH]c2ccccc12)NC(=O)CCNC(=O)OC(C)(C)C)C(=O)N[C@@H](CC(=O)O)C(=O)N[C@@H](Cc1ccccc1)C(N)=O`, the figure is -3.53% (inactive).
Still for that read-out and setting: as for `O=c1[nH]c2cc(C(F)(F)F)c(N3CCOCC3)cc2n(CP(=O)(O)O)c1=O`, the figure is -0.364% (inactive).
On the same count and under the same terms, as for `CN=C(N)NC(=O)Nc1c(C)cccc1C`, the figure is 0.181% (inactive); as for `CC(=O)OCC1=C(C(=O)O)N2C(=O)[C@@H](NC(=O)CSc3ccncc3)[C@H]2SC1`, 0.604% (inactive); as for `CCN(CC)CCOC(=O)C(c1ccccc1)c1ccccc1`, 8.48% (inactive).
In the case of `Cc1ccc(N(CC2=NCCN2)c2cccc(O)c2)cc1`, the “PLD induction” value was 1.26% (inactive).
On to `Cc1cccc(C)c1NC(=O)c1cc(S(N)(=O)=O)c(Cl)cc1O`, for which the “PLD induction” value is 5.81% (inactive).
`CNC1CCCN(c2c(F)cc3c(=O)c(C(=O)O)cn(C4CC4)c3c2OC)C1` (stereo not given): the “PLD induction” value is 0.187% (inactive).
Regarding `COc1cc(C(C)=O)ccc1OCCCN1CCC(c2noc3cc(F)ccc23)CC1`, the Potency is 1000 nM (active).
In the case of `c1ccc2sc(SSc3nc4ccccc4s3)nc2c1`, the “PLD induction” value was -0.162% (inactive).
For `CC12CC3CC(C)(C1)CC(N)(C3)C2`, the “PLD induction” value was 4.54% (inactive).
Same read-out and setting: as for `CC(=O)OC(C)C[N+](C)(C)C` (stereo not given), the figure is -1.61% [at 15.5 µM] (inactive).
Still for that read-out and setting: as for `CNc1c2c(nn1C)CCCC2`, the figure is -0.812% (inactive).
For `COc1cc(NS(=O)(=O)c2ccc(N)cc2)nc(C)n1`, the PLD induction is -3.88% [at 7.66 µM] (inactive).
As to `Nc1ccc(S(=O)(=O)NCc2ccccc2)cc1`, the “PLD induction” value was -1.08% (inactive).
On the same count and under the same terms, the figure for `CC(C)C1CCC(C(=O)N[C@H](Cc2ccccc2)C(=O)O)CC1` (stereo not given in full) is 0.32% (inactive).
Same read-out and setting: the figure for `CC(O)Cn1cnc2c1c(=O)n(C)c(=O)n2C` (stereo not given) is -1.14% [at 15.5 µM] (inactive); for `CCCCCCCCCCCC(=O)OCC(O)CO` (stereo not given) it is 0.686% (inactive).
Same read-out and setting: the figure for `COC(=O)C1=C(C)NC(C)=C(C(=O)OC(C)(C)CN(C)CCC(c2ccccc2)c2ccccc2)C1c1cccc([N+](=O)[O-])c1` (stereo not given) is 0.103% (inactive); for `O=C(O)CCC(=O)OC[C@@H](NC(=O)C(Cl)Cl)[C@H](O)c1ccc([N+](=O)[O-])cc1` it is -0.742% (inactive).
As to `Nc1nc2ccc(OC(F)(F)F)cc2s1`, the “PLD induction” value was 0.619% (inactive).
For the compound `Cc1c[nH]c2ccccc12`, the “PLD induction” value is -0.0254% (inactive).
`O=C(O)CCC(=O)c1ccc(-c2ccccc2)cc1`: the “PLD induction” value was -0.097% [at 15.5 µM] (inactive).
In the case of `C[C@@H]1[C@H](O)[C@@H](C)/C=C/C=C\C=C\C=C\C=C\C=C\C=C\[C@H](O[C@@H]2O[C@H](C)[C@@H](O)[C@H](N)[C@@H]2O)C[C@@H]2O[C@](O)(C[C@@H](O)C[C@@H](O)[C@H](O)CC[C@@H](O)C[C@@H](O)CC(=O)O[C@H]1C)C[C@H](O)[C@H]2C(=O)O` (stereo in doubt), the “PLD induction” value was 2.28% (inactive).
With `CC(C)(C)C(O)/C=C/c1ccc2c(c1)OCO2` (stereo not given), the “PLD induction” value is -3.6% (inactive).
On the same count and under the same terms, the figure for `CC(CCc1ccc(O)cc1)NCCc1ccc(O)c(O)c1` (stereo not given) is 5.4% (inactive); for `Cc1ccc(S(=O)(=O)NC(=O)NC2CCCCC2)cc1` it is -0.785% (inactive).
In the case of `CCOC(=O)c1c(N)sc2c1CCN(Cc1ccccc1)C2`, the “PLD induction” value was -0.4% (inactive).
In the case of `N[C@@H](Cc1cc(I)c(O)c(I)c1)C(=O)O`, the “PLD induction” value was 10.4% (inactive).
As for `CC[C@H]1OC(=O)[C@H](C)[C@@H](O[C@H]2C[C@@](C)(OC)[C@@H](O)[C@H](C)O2)[C@H](C)[C@@H](O[C@@H]2O[C@H](C)C[C@H](N(C)C)[C@H]2O)[C@](C)(O)C[C@@H](C)C(=O)[C@H](C)[C@@H](O)[C@]1(C)O`, the Potency result was “inactive”.
`O=C1[C@@H]2[C@H]3CC[C@H](C3)[C@@H]2C(=O)N1CCCCN1CCN(c2ncccn2)CC1`: the “PLD induction” value was 3.7% (inactive).
Still for that read-out and setting: as for `COc1ccc2nc(S(=O)Cc3ncc(C)c(OC)c3C)[nH]c2c1` (stereo not given), the figure is -0.875% (inactive); as for `Cc1cn([C@H]2C[C@H](F)[C@@H](CO)O2)c(=O)[nH]c1=O`, -1.19% (inactive).
`O=C(O)CNC(=O)c1ccccc1I`: the “PLD induction” value was 1.59% (inactive).
On the same count and under the same terms, as for `CC(=O)OCC(=O)[C@@]1(OC(C)=O)[C@@H](C)C[C@H]2[C@@H]3C[C@H](F)C4=CC(=O)C=C[C@]4(C)[C@@]3(F)[C@@H](O)C[C@@]21C`, the figure is 0% (inactive); as for `O=C(NC(Cc1cc(=O)[nH]c2ccccc12)C(=O)O)c1ccc(Cl)cc1` (stereo not given), -0.238% (inactive); as for `Cc1ccc2nc(N)[nH]c(=O)c2c1Sc1ccncc1`, 2.1% (inactive).
For `CN1C(CSCC(F)(F)F)Nc2cc(Cl)c(S(N)(=O)=O)cc2S1(=O)=O` (stereo not given), the “PLD induction” value is 19.6% (inactive).
